The values below come from PubChem BioAssay AID720648 (The Scripps Research Institute Molecular Screening Center, 2013).

As a reminder, the inhibition is the drop in the measured response relative to a control, in per cent.

“And” between values parts separate entries of the source, which are not always exact repeats. Identical values can stand only once. Hit rate of the full screen: of about 370,000 compounds, about 3,100 (0.84%) were called active.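 Rule for the calls: active = inhibition above the mean of compounds lying between control limits plus 3 SD, set per campaign (cut at about 8.5% in these data); inactive = the rest.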 Only a selection was taken, and actives are over-represented in it overall. Where a structure was tested more than once in an assay, its records may differ in their call.

Sequence of Disintegrin and metalloproteinase domain-containing protein 17 (Homo sapiens) (P78536 215-824 limits assumed): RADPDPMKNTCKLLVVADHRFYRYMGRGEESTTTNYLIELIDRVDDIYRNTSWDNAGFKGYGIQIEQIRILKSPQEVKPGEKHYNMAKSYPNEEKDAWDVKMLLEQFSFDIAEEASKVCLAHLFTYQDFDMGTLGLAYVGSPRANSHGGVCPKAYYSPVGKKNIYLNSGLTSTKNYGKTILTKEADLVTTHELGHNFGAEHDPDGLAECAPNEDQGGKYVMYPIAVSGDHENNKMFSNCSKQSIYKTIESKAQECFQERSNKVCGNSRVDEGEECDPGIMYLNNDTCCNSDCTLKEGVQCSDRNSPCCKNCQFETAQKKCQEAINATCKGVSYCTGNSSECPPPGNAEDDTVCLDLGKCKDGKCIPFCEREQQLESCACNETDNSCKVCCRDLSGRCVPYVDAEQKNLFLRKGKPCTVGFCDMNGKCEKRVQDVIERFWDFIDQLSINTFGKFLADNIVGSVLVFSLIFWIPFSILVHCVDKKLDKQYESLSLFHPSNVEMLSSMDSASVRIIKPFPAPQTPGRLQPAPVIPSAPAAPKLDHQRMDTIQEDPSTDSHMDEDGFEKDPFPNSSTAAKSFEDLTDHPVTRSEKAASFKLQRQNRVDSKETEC

The assay concerns the target Disintegrin and metalloproteinase domain-containing protein 17 (Homo sapiens) (UniProt P78536). Briefly: ADAM17 inhibitors, primary screen, biochemical, QFRET (AID 720648).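 Note: 0% = DMSO-only wells as the low control.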 Particulars: recombinant ADAM17, EDANS/DABCYL FRET peptide cleavage; at 6.95 µM; stronger effect = higher value.
For `CCOC(=O)c1ccc(CS(=O)c2ccc(Cl)cc2)o1` (stereo not given), the inhibition was -2.74% (inactive).
Consider `COc1ccc(C(=O)OCC(=O)NC(=O)CCSc2ccccc2)cc1`, for which the inhibition was 0.55% (inactive).
The result for `CC(C)(C)OC(=O)N1CCC(NC(=O)c2[nH]cnc2C(=O)N[C@@H](Cc2ccccc2)C(=O)OCc2ccccc2)CC1` reads 14.3% (active).
For `C#CCCN([C@H](C(=O)OC)C(C)C)S(=O)(=O)c1ccc(F)cc1Br` the value was 2.67% (inactive); for `CC(C)C(C#CC1CC1)N(Cc1ccc2c(c1)OCO2)C(N)=NC(=O)/C=C/c1cccc(C(F)(F)F)c1` (stereo not given), -3.71% (inactive); for `Cc1ccc(C)c(NC(=O)CCS(=O)(=O)c2ccccc2)c1`, -3.15% (inactive).
The result for `CCn1c(SCC(=O)c2ccc(Cl)s2)nnc1-c1cccs1` reads -2.07% (inactive); that for `O=C(OC12CCCN(C1)/C(=C/c1ccccc1)C2)c1ccco1` (stereo not given), 6.28% (inactive).
Consider `COc1ccc(C2Nc3ccccc3C(=O)N2Cc2cccs2)cc1COc1c(C)cccc1C` (stereo not given), for which the inhibition was -93.1% (inactive).
For `Cn1c(=O)c2sccc2n(Cc2ccc(Br)cc2)c1=O` the value was 0.1% (inactive).
For `COC(=O)C1CN(Cc2ccc(F)cc2)CCS(=O)(=O)N1Cc1ccc(Cl)cc1` (stereo not given) the value was -3.73% (inactive); for `COc1ccccc1C(=O)NCC(=O)NCCSc1ccc(Br)cc1`, 2.38% (inactive).
The result for `C=CCOc1ccc(/C=N/n2cncn2)cc1OC` reads -11.9% (inactive).
For the compound `CC(C)CC1C(=O)N(Cc2cn(CC3CCCCC3)nn2)CCS(=O)(=O)N1Cc1ccc(-c2ccc(Cl)cc2)cc1` (stereo not given), the inhibition was -0.31% (inactive).
In the case of `CCOC(=O)C1(Cc2ccccc2)CCN(Cc2cn(C(C)=O)c3ccccc23)CC1`, the inhibition is -0.16% (inactive).
For `CCOC(=O)[C@]12CCCCC/C=C\1N(Cc1ccc(OC)cc1)C(=O)[C@H]2CC(=O)NCc1ccc(C)o1` the value was -1.43% (inactive).
On to `CCOc1ccc(N2C(=O)CC(N(CCc3ccc(OC)c(OC)c3)C(=S)Nc3ccccc3)C2=O)cc1` (stereo not given), for which the inhibition is 9.32% (active) and 1.43% (inactive).
Turning to `O=C(Nc1ccccc1C(=O)NCCCn1ccnc1)c1ccc(Cl)cc1Cl`, the inhibition is 2.53% (inactive).
Consider `Cc1c[nH]c2cccc(-c3ccc(Cl)cc3)c12`, for which the inhibition was -9.67% (inactive).
For `Cc1cc(C)c(C#N)c(SCc2[nH]nc3c2C(c2ccccc2)C(C#N)=C(N)O3)n1` (stereo not given) the value was 12.4% (active).
For `C=CCN1C(=O)[C@@H](CC(=O)NCCCCc2ccccc2)[C@]2(C(=O)OCC)CCCCC/C=C/12` the value was 3.44% (inactive).
The result for `C[C@@H](NC(=O)c1nc[nH]c1C(=O)N1CCN(C(=O)OC(C)(C)C)CC1)c1ccccc1` reads -5.12% (inactive); that for `CC(=O)NC(Cc1ccccc1)C(=O)NC1CCN(c2ncccc2[N+](=O)[O-])CC1` (stereo not given), -2.81% (inactive).
`O=[N+]([O-])c1ccc(N2CCN(S(=O)(=O)c3ccc4ccccc4c3)CC2)cc1NCc1ccco1`: the inhibition is -3.62% (inactive).
The result for `FC(F)(F)Oc1ccccc1C(c1nnnn1C1CCCCC1)N1CCN(C/C=C/c2ccccc2)CC1` (stereo not given) reads 9.77% (active); that for `COc1ccccc1C(=O)NCC(=O)OCC(=O)NNC(=O)c1ccc(Br)cc1`, 13% (active).
For `CC1CC(=O)N(CC(=O)Nc2cccc(Cl)c2)c2ccccc2S1(=O)=O` (stereo not given) the value was 0.03% (inactive); for `COc1ccccc1C(=O)NC1CCCCN(C(C)C)C1=O` (stereo not given), -7.08% (inactive); for `Cc1ccc(-n2c(SCC(=O)Nc3cccc4ccccc34)nnc2-c2ccccn2)cc1`, 0.17% (inactive).
The result for `COc1ccc(S[C@]2(C(=O)N(C)C)CC(=O)N(c3ccc(OC)cc3)[C@@H]2c2ccc(OC)cc2)cc1` reads 3.23% (inactive); that for `COc1cccc(CNc2nc(C(F)(F)F)nc3ccccc23)c1`, 10.3% (active).
In the case of `CC1=CC(C)(C)NC(=S)N1c1ccccc1`, the inhibition was -5.69% (inactive).
The result for `COc1ccc(OCC(=O)OCC(=O)Nc2ccc(S(=O)(=O)N3CCCCC3)cc2)cc1` reads -0.04% (inactive); that for `COC(=O)[C@]12C[C@H](CC(=O)NCc3ccccc3)C(=O)N(CCC3=CCCCC3)C1=C[C@H](C(C)C)O[C@@H]2C1CC1`, 6.48% (inactive).
With `Cc1cc(C)nc(NC(=S)N2CCN(c3ccc(C(F)(F)F)cn3)CC2)c1`, the inhibition is -0.9% (inactive).
For `Cc1ccc(-c2nc(CS(=O)(=O)CC(=O)NCc3ccc4c(c3)OCO4)c(C)o2)cc1` the value was -1.45% (inactive); for `CCCCNC(=O)C[C@@H]1C(=O)N(CCc2ccc(Cl)cc2)C2=CCCC[C@]21C(=O)OCC`, -1.53% (inactive).
The result for `COC(=O)[C@]12C[C@H](CC(=O)N3CCN(C(=O)C4CC4)CC3)C(=O)N(CCC3=CCCCC3)C1=C[C@H](C(C)C)O[C@@H]2C1CC1` reads -8.05% (inactive).
As for `Cc1sc2nc(SCC(=O)c3ccc(O)c(O)c3)n(Cc3ccco3)c(=O)c2c1C`, the inhibition was 10.2% (active).
For `O=C(CN1CCCc2ccccc21)NCc1ccc(F)cc1` the value was 1.67% (inactive); for `COC(C(=O)NCc1ccccc1C)c1ccccc1` (stereo not given), -5.21% (inactive); for `O=S(=O)(Oc1ccccc1C(=S)N1CCOCC1)c1ccc(Cl)cc1`, -1.11% (inactive).
The result for `c1csc(-c2nnc(SCc3nc4ccccc4[nH]3)o2)c1` reads -10.2% (inactive); that for `CCC(C)(C)c1ccc(Oc2ccc(NC(=O)COC(=O)C3=COCCO3)cc2)cc1`, 15.7% (active).
On to `O=C(COC(=O)c1ccccn1)NNC(=O)c1ccc(Br)cc1`, for which the inhibition is 0.32% (inactive).
For `Cc1ccc(-c2n[nH]c(=S)n2/N=C/c2cc3c(cc2[N+](=O)[O-])OCO3)cc1` the value was 8.7% (active); for `O=C(CN1CCN(c2ncc(C(F)(F)F)cc2Cl)CC1)Nc1ccc2c(c1)OCO2`, -4.94% (inactive); for `O=C(NC1CCCCN(Cc2cccc(C(F)(F)F)c2)C1=O)c1ccccc1I` (stereo not given), -0.37% (inactive).
For `Cc1cc(NC(=O)CSCC(=O)NC(C)c2ccccc2)no1` (stereo not given) the value was -2.03% (inactive).
As to `CCCC(=O)Nc1cccc(NC(=S)NC(=O)C(C)Oc2ccc(Cl)cc2Cl)c1` (stereo not given), the inhibition was 2.78% (inactive).
